Compound activity as filed in PubChem.
This is one part of a sample in which hits are shown more often than they occur.
Tgondii IFNg – inhibitors of Toxoplasma gondii growth with IFN-gamma | 3.8% of 69,000 active | Toxoplasma gondii growth in IFN-gamma-treated host cells; hits give low values | activity change, negative = inhibition, % (no concentration beside the values) | AID 1259416; in the data active means activity change below about -70%, passing the limit was not always enough;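 further: host cells are HeLa cells infected with Toxoplasma gondii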
* hit, by the source's call; ! = a repeat was not active.

`O=C(Cn1ncc2c(N3CCCC3)ncnc21)Nc1ccc(N2CCOCC2)cc1` gave Tgondii IFNg 435.
For CO[C@@H]1CN(C)C(=O)c2cc(NC(=O)c3nc4ccccc4s3)ccc2OC[C@@H](C)NC[C@@H]1C the results were Tgondii IFNg -32.
`O=C(/C=C/c1ccccc1)c1ccc(O)cc1O` gave Tgondii IFNg 41.
CN(C)c1cc(N(C)CC2CC(=O)N(C(C)(C)C)C2)ncn1 (configuration not stated) was read as Tgondii IFNg -1.
`CCOc1ccc(S(=O)(=O)N(C)Cc2nc(-c3ccc(C)cc3)oc2C)cc1` gave Tgondii IFNg 3.
CSc1cc(-c2ccc(Cl)cc2)[nH]c(=O)c1C#N was read as Tgondii IFNg 56.
`COC[C@H](NC(=O)c1cnc(C)s1)C(=O)N[C@@H](COC)C(=O)N[C@@H](Cc1ccccc1)C(=O)C1(C)CO1` (some centres not stated) gave Tgondii IFNg -77*.
Screening COc1ccc2c3c([nH]c2c1)[C@@H](CO)N(S(C)(=O)=O)CC31CCN(CC2CCCC2)CC1 returned Tgondii IFNg -107*.
For Cc1ccc(S(=O)(=O)Nc2ccc3c(c2)C(=O)N([C@H](C)CO)C[C@@H](C)[C@@H](CN(C)S(=O)(=O)c2cccs2)OCCCC[C@H](C)O3)cc1 the results were Tgondii IFNg -117*.
CC(C)c1ccc(NC(=O)CN2C(=O)CCc3cc(S(=O)(=O)N4CCCCC4C)ccc32)cc1 (configuration not stated) was read as Tgondii IFNg -75*.
Screening CCOc1ccc(C2c3[nH]c4ccccc4c3CCN2C(=O)c2ccncc2)cc1 (configuration not stated) returned Tgondii IFNg -4.
`CCn1cc2c(n1)C(COCC1CC1)CN(Cc1ccc(F)cc1)C2` (configuration not stated) gave Tgondii IFNg -14.
For CCN1c2cc(C)ccc2-n2cccc2C12CCN(C(=O)Nc1ccc(C)c(Cl)c1)CC2 the results were Tgondii IFNg 5.
`Cc1ccc(NC(=O)C2CCCCC2C(=O)O)cc1Cl` (configuration not stated) gave Tgondii IFNg -4.
For CC(NC(=O)c1c(O)c2cccnc2n(-c2cccc(F)c2)c1=O)c1ccccc1 (configuration not stated) the results were Tgondii IFNg -109*.
Cc1cc(C)n2nc(C(=O)N3CCCC4(C3)C(=O)Nc3ccccc34)cc2n1 (configuration not stated) was read as Tgondii IFNg -25.
`COCCN(Cc1cccs1)C(=O)c1cnc2ccccc2c1` gave Tgondii IFNg 2.
For COc1ncc(C(=O)NC(Cc2ccccc2)c2ccc3c(c2)OCCO3)cn1 (configuration not stated) the results were Tgondii IFNg 67.
CCN1c2cc(Cl)ccc2C(=O)NC12CCN(C(=O)NCc1cccc(F)c1)CC2 was read as Tgondii IFNg 135.
O=C(COc1ccc(F)cc1)OCCN1CCOCC1 was read as Tgondii IFNg 13.
Screening COc1ccc([C@@H]2C/C=C\C[C@@H](c3cccc(Cl)c3)NC(=O)[C@@H](c3ccccc3)CC(=O)N2)c(OC)c1 returned Tgondii IFNg 74.
Screening O=C1Cc2cc(CCN3CCN(c4nsc5ccccc45)CC3)c(Cl)cc2N1 returned Tgondii IFNg -81*.
`O=C(c1ccc(Br)cc1)N1CCc2c([nH]c3ccccc23)C1c1ccc(Cl)cc1` (configuration not stated) gave Tgondii IFNg -95*.
Screening CC(C)(C)c1ccc(-n2c(SCc3ccc(Cl)c(Cl)c3)n[nH]c2=O)cc1 returned Tgondii IFNg -65.
`O=C(Nc1csnc1-c1c(Cl)cccc1Cl)NN1CCOCC1` gave Tgondii IFNg -18.
Screening CC(=O)Nc1ccc(C(=O)N(C2CCCC2)C2(C(=O)NCc3ccccc3)CCN(C(C)=O)CC2)cc1 returned Tgondii IFNg 139.
Brc1ccc2[nH]c3c(c2c1)CCCC3NCc1ccccc1 (configuration not stated) was read as Tgondii IFNg -98*.
`CC(C)n1c2ccccc2c2c1cc(C(=O)NCCCN1CCOCC1)n2C(=O)N(C)C` gave Tgondii IFNg -54.
CCn1cc(-c2ccnc(SCC(=O)O)n2)c(C)n1 was read as Tgondii IFNg 44.
CN1CCCC(CC2c3ccccc3Sc3ccccc32)C1 (configuration not stated) was read as Tgondii IFNg -11.
CCn1c(-c2cc(NC(=O)c3ccncc3)n[nH]2)cc2ccc(OC)cc21 was read as Tgondii IFNg -92*.
Cc1ccc(NC(=O)CC(=O)NCCN2CCCC2)cc1Cl was read as Tgondii IFNg 0.
CCn1c(-c2cc(NC(=O)c3cccnc3)n[nH]2)cc2ccc(OC)cc21 was read as Tgondii IFNg -30.
Screening CCN1C(=O)CCc2cc(NS(=O)(=O)c3ccc(Cl)c(Cl)c3)ccc21 returned Tgondii IFNg -100*.
For COc1ccc(C(=O)NCCc2csc(-c3ccc(F)cc3)n2)c(OC)c1 the results were Tgondii IFNg -97*.
For CN1CCCN(C(=O)c2cc3c(c4ccccc4n3CC3CC3)n2C)CC1 the results were Tgondii IFNg -24.
`COc1ccccc1CNC(=O)CC1N=C2c3ccccc3N=C(SCC#N)N2C1=O` (configuration not stated) gave Tgondii IFNg 9.
`O=c1nc(SCc2ccc(Cl)cc2)nc(-c2ccccc2)[nH]1` gave Tgondii IFNg -44.
For CCOc1ccc(C2c3[nH]c4ccccc4c3CCN2C(=O)COC)cc1 (configuration not stated) the results were Tgondii IFNg inactive.
`Cc1cccc(CNC(=O)N2CCN3CCN(C)C(=O)C3C2)c1` (configuration not stated) gave Tgondii IFNg 3.
For FC(F)(F)c1cccc(-c2noc(C3CCN(Cc4ccsc4)C3)n2)c1 (configuration not stated) the results were Tgondii IFNg 19.
CO[C@@H]1CN(C)C(=O)c2ccc(NC(=O)c3nc4ccccc4s3)cc2OC[C@H](C)N(Cc2cccnc2)C[C@@H]1C was read as Tgondii IFNg 4.
For Cn1c(=O)n(Cn2nnc3ccccc32)c2cccnc21 the results were Tgondii IFNg -47.
For Cc1ccc(CN2CCC3(CCCN3CC3CC3)CC2)s1 the results were Tgondii IFNg 0.
Screening COc1cc2nccc(Oc3ccc(NC(=O)NC4CC4)c(Cl)c3)c2cc1C(N)=O returned Tgondii IFNg -43.
`COCCN1C(=O)CO[C@H]2CN(C(=O)C3CCOCC3)C[C@@H]21` gave Tgondii IFNg -3.
`Cc1cnn(Cc2nc(-c3ccc(NC(=O)c4sccc4C)cc3)oc2C)c1` gave Tgondii IFNg -51.
For COc1ccc(C(N)=O)cc1-c1ccc(S(C)(=O)=O)cc1 the results were Tgondii IFNg 5.
CC1CCC(NC(=O)CN2C(=O)CCc3cc(S(=O)(=O)N4CCCCC4)ccc32)CC1 (configuration not stated) was read as Tgondii IFNg -18.
COCc1cn(CC2CCN(C(=O)c3ccc4nccnc4c3)CC2)nn1 was read as Tgondii IFNg -4.
Cc1cc(-c2ccccc2CO)ccc1NC(=O)c1cccnc1 was read as Tgondii IFNg -28.
Screening C#C[C@]1(O)CC[C@H]2[C@@H]3CCc4cc(O)ccc4[C@H]3CC[C@@]21C returned Tgondii IFNg -79*!.
For C=CCN1CCC2(CCCN(Cc3nccn3C)C2)C1=O (configuration not stated) the results were Tgondii IFNg -27.
`O=C(Nc1ccccc1)c1c(O)c2cccnc2n(-c2cccc(F)c2)c1=O` gave Tgondii IFNg 49.
`CCOc1ccc(NC(=O)c2cncc(NS(=O)(=O)c3ccc(OC)c(OC)c3)c2)cc1` gave Tgondii IFNg 12.
